Results as given in PubChem BioAssay (Tox21).
Values without a mark were called inactive. Records with an inconclusive call do not appear. Where a call stands in place of a potency, no number is given. Active and inactive are the calls of the source. Unless noted, the call rests on the fitted dose curve; in most records, active means well fitted curve in the direction sought with a large enough effect in the repeat runs; inconclusive means weak or mixed curves; inactive means no such curve, though single readings can be large; an effect the other way counts as inactive or inconclusive.

Assays:
[1] = qHTS assay to identify small molecule agonists of the estrogen receptor alpha (ER-alpha) signaling pathway in the presence of an antagonist - cell viability counter screen (AID 1259386);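 further: series mostly up to about 92 µM; cells exposed to compounds for 22 h at 37 °C before the viability read; nearly all actives have a fitted effect of over 30% in size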
Method in brief: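 VM7Luc4E2 cells (endogenous full-length ER-alpha, 4×ERE-luciferase) were held 5 days in phenol red-free medium with 10% charcoal-stripped FBS, plated, then given 10.0nM ICI-182,780 and compounds at 15 concentrations for 22hr at 37C; viability read by CellTiter-Fluor fluorescence.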

[2] = biological target: Progesterone receptor (Homo sapiens) (UniProt P06401); assay: qHTS assay to identify small molecule agonists of the progesterone receptor (PR) signaling pathway (AID 1346784; calls by dose curve; further: nearly all actives have a fitted effect of over 30% in size)
Method in brief: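 The screen uses PR-UAS-bla HEK 293T cells in charcoal-stripped serum (2%). Compounds are applied for 16 hr at 37C after a 6 hr pre-incubation, and reporter activity is detected with a FRET beta-lactamase substrate after 2 hr at room temperature.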

[3] = biological target: Progesterone receptor (Homo sapiens) (UniProt P06401); assay: qHTS assay to identify small molecule antagonists of the progesterone receptor (PR) signaling pathway (AID 1346795; active means well fitted inhibition curve with a large enough effect in the signal ratio in the repeat runs, not every such curve was filed as active; the % refers to the signal ratio)
Method in brief: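 After 6 hr plating at 37C in 2% stripped-serum medium, PR-UAS-bla HEK293T cells got compounds, then 1 nM R5020. Sixteen hours later, LiveBLAzer substrate was applied for 2 hr at room temperature and fluorescence was recorded.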

[4] = qHTS assay to identify small molecule antagonists of the progesterone receptor (PR) signaling pathway - cell viability counter screen (AID 1346798); further: nearly all actives have a fitted effect of over 50% in size; further: potency means the concentration at half of the fitted maximal effect
Method in brief: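 Viability was determined by ATP-based luminescence (CellTiter-Glo) in PR-UAS-bla HEK293T cells cultured in 2% charcoal-stripped serum and incubated 16 hr with compounds under R5020 stimulation.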

[5] = qHTS assay to identify small molecule agonists of the progesterone receptor (PR) signaling pathway - cell viability counter screen (AID 1346799; calls by dose curve; further: nearly all actives have a fitted effect of over 45% in size)
Method in brief: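 Viability was scored by ATP luminescence (CellTiter-Glo, 30 min, room temperature) in the same wells used for the reporter readout, after 16 hr compound exposure of PR-UAS-bla HEK293T cells.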

[6] = qHTS assay to identify small molecule antagonists of the TGF-beta/Smad signaling pathway - cell viability counter screen (AID 1346824); further: nearly all actives have a fitted effect of over 50% in size
Method in brief: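 SBE-bla HEK 293T cells, incubated overnight, then compound plus 0.25 ng/mL TGF-beta1 (stock added) for 5 hr at 37 C. Viability was read in the same wells by CellTiter-Glo luminescence after 30 min at room temperature.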

[7] = qHTS assay to identify small molecule agonists of the TGF-beta/Smad signaling pathway - cell viability counter screen (AID 1346829); further: top concentration of the series differs between compounds; nearly all actives have a fitted effect of over 45% in size
Method in brief: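 After overnight seating at 37 C and 5% CO2, reporter cells got compounds for 5 hr and FRET substrate for 2 hr; cell viability then came from CellTiter-Glo luminescence.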

[8] = qHTS assay to identify small molecule agonists of the TGF-beta/Smad signaling pathway (AID 1346859; active means well fitted activation curve with a large enough effect in the signal ratio in the repeat runs, not every such curve was filed as active; the % refers to the signal ratio; further: series mostly up to about 77 µM)
Method in brief: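 Dual-wavelength fluorescence (460/530 nm emission) quantified beta-lactamase expression under the Smad binding element in HEK 293T cells following 5 hr compound treatment at 37 C.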

[9] = Human pregnane X receptor (PXR) small molecule agonists, qHTS cell viability counter screen (AID 1346977); further: nearly all actives have a fitted effect of over 50% in size
Method in brief: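 HepG2 cells stably carrying the PXR-Luc reporter are cultured with 5% charcoal-stripped FBS and treated with compounds for 24hr. CellTiter-Fluor is added at 23hr and fluorescence is read after 1hr.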

[10] = Caspase-3/7 induction in HepG2 cells by small molecules, qHTS assay (AID 1346978); further: nearly all actives have a fitted effect of over 15% in size
Method in brief: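 Wild-type HepG2 cells, 2,000/well, settled 5 hr at 37 C and 5% CO2, then compound-treated for 17 hr; caspase-3/7 activity read by luminescent Caspase-Glo 3/7 after 30 min at room temperature.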

[11] = Caspase-3/7 induction in CHO-K1 cells by small molecules, qHTS cell viability counter screen (AID 1346979); further: nearly all actives have a fitted effect of over 35% in size
Method in brief: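 Seeding: 1,500 CHO-K1 cells/well. Rest: 5hr, 37C. Treatment: compounds in DMSO, 16hr. Read: CellTiter-Fluor, 1hr, fluorescence.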

[12] = Caspase-3/7 induction in CHO-K1 cells by small molecules, qHTS assay (AID 1346980); further: nearly all actives have a fitted effect of over 15% in size
Method in brief: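 Wild-type CHO-K1 cells exposed to compounds for 17hr at 37 C, 5% CO2. Caspase-3/7 activity then measured by Caspase-Glo 3/7 luminescence after 30min at room temperature.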

[13] = Caspase-3/7 induction in HepG2 cells by small molecules, qHTS cell viability counter screen (AID 1346981); further: series mostly up to about 92 µM; nearly all actives have a fitted effect of over 30% in size
Method in brief: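 Wild-type HepG2 cells (2,000/well) were allowed to settle for 5 hr at 37 C, 5% CO2, then dosed with compounds in DMSO by pin transfer. After 16 hr at 37 C, CellTiter-Fluor was added and fluorescence read 1 hr later.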

[14] = biological target: Cytochrome P450 2D6 (Homo sapiens) (UniProt P10635); assay: Cytochrome P450 Family 2 Subfamily D Member 6 (CYP2D6) small molecule antagonists: luciferase reporter qHTS assay (AID 1671196); further: nearly all actives have a fitted effect of over 50% in size; further: potency means the concentration at half of the fitted maximal effect
Method in brief: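 CYP2D6 enzyme–substrate mix was held with compound for 10 min at room temperature, then NADPH regeneration solution was added and the reaction ran 1 h at room temperature. Luciferin product was detected by luminescence after 20 min with detection reagent.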

[15] = biological target: Thyrotropin-releasing hormone receptor (Homo sapiens) (UniProt P34981); assay: qHTS assay to identify small molecule antagonists of the thyrotropin-releasing hormone receptor (TRHR) signaling pathway (AID 1346877; active means well fitted inhibition curve with a large enough effect in the repeat runs, not every such curve was filed as active; further: series mostly up to about 51 µM)
Method in brief: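 TRHR-expressing HEK293 cells were seeded, cultured 18 h at 37 °C, then loaded with calcium dye for 2 h. Compounds were pre-incubated 5 min at room temperature before 1 nM TRH (final) was added, and kinetic fluorescence was recorded for 3 min.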

[16] = biological target: Thyrotropin-releasing hormone receptor (Homo sapiens) (UniProt P34981); assay: qHTS assay to identify small molecule agonists of the thyrotropin-releasing hormone receptor (TRHR) signaling pathway (AID 1346891; calls by dose curve; further: series mostly up to about 58 µM)
Method in brief: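 Kinetic fluorescence (3 min, 1 s intervals) reported intracellular calcium after compound transfer onto TRHR-Hek293 cells pre-loaded with dye for 2 h at 37 °C.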

[17] = biological target: Nuclear receptor subfamily 1 group I member 2 (Homo sapiens) (UniProt O75469); assay: Human pregnane X receptor (PXR) small molecule agonists, qHTS assay (AID 1346982); further: nearly all actives have a fitted effect of over 35% in size; further: potency means the concentration at half of the fitted maximal effect
Method in brief: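 PXR-Luc HepG2 cells (CYP3A4 promoter-driven luciferase) were seeded in medium with 5% charcoal-stripped FBS, left 5 hr at 37 C, then exposed to compounds in DMSO for 24 hr. Luminescence was read after ONE-Glo addition.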

[18] = biological target: Nuclear receptor subfamily 1 group I member 2 (Rattus norvegicus) (UniProt Q9R1A7); assay: Rat pregnane X receptor (rPXR) activation by small molecules, qHTS assay (AID 1346983); settings: rPXR luciferase reporter cells, One-Glo luminescence, 24 h; max activation: hits give high values; further: nearly all actives have a fitted effect of over 20% in size
Method in brief: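 Cell-based rPXR activation assay: rPXR cells, 2,000 per well, rested 5hr at 37 C, then exposed to compounds in DMSO for 24 hr at 37 C. Luciferase activity read by One-Glo luminescence after 30 min at room temperature.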

[19] = biological target: Nuclear receptor subfamily 1 group I member 2 (Homo sapiens) (UniProt O75469); assay: CYP3A4 induction through human pregnane X receptor (PXR) by small molecules, qHTS assay (AID 1346984); further: nearly all actives have a fitted effect of over 40% in size
Method in brief: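 DPX-2 cells (HepG2 co-transfected with PXR and CYP3A4 promoter-luciferase) treated with compounds 24 h at 37C; luciferin-IPA CYP3A4 substrate 3uM final added for 3 h, then One-Glo; luminescence read. qHTS format.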

[20] = biological target: Nuclear receptor subfamily 1 group I member 2 (Homo sapiens) (UniProt O75469); assay: Human pregnane X receptor (PXR) activation by small molecules, qHTS assay (AID 1346985); further: nearly all actives have a fitted effect of over 40% in size
Method in brief: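 DPX-2 cells (HepG2 co-transfected with a PXR response element and a CYP3A4-promoter luciferase construct) were seeded at 2,000 per well, rested 5 hr at 37C, then exposed to DMSO-dissolved compounds for 24 hr. Activation was read as luciferase luminescence.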

Chain of Progesterone receptor (Homo sapiens) (P06401 whole entry, looked up): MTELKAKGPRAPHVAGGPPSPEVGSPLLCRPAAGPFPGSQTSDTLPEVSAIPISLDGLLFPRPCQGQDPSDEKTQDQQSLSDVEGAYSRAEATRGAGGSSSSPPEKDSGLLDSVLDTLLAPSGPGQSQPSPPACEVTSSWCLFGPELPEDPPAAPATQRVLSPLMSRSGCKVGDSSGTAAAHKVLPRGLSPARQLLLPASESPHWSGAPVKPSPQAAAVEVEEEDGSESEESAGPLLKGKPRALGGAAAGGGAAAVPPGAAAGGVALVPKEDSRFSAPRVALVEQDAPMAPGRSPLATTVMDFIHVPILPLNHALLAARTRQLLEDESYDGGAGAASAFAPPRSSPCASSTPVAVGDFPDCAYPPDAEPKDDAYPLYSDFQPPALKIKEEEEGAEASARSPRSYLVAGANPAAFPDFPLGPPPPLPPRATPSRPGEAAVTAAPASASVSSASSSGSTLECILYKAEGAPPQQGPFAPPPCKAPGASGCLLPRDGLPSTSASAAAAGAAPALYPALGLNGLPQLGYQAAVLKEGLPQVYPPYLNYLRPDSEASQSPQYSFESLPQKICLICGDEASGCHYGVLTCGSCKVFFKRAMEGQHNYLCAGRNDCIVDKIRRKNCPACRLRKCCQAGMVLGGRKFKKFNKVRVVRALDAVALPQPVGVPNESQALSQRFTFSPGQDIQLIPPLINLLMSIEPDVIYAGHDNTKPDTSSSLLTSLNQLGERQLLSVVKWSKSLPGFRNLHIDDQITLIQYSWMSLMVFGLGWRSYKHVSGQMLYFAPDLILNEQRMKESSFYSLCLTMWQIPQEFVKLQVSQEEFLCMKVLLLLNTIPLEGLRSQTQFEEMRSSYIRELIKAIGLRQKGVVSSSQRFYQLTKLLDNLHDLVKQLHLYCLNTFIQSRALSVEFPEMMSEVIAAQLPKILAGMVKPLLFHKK
Chain of Thyrotropin-releasing hormone receptor (Homo sapiens) (P34981 whole entry, looked up): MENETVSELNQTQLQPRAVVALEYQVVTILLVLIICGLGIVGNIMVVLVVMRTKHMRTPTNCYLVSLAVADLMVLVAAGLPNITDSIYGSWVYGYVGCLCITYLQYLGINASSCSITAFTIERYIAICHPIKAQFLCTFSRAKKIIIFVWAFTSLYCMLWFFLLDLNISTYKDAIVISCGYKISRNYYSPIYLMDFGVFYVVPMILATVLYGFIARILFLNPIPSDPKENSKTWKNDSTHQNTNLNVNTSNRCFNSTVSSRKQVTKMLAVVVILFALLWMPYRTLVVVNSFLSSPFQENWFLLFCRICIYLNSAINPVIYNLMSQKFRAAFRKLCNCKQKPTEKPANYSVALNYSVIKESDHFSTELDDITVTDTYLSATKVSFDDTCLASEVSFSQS
Chain of Cytochrome P450 2D6 (Homo sapiens) (P10635 whole entry, looked up): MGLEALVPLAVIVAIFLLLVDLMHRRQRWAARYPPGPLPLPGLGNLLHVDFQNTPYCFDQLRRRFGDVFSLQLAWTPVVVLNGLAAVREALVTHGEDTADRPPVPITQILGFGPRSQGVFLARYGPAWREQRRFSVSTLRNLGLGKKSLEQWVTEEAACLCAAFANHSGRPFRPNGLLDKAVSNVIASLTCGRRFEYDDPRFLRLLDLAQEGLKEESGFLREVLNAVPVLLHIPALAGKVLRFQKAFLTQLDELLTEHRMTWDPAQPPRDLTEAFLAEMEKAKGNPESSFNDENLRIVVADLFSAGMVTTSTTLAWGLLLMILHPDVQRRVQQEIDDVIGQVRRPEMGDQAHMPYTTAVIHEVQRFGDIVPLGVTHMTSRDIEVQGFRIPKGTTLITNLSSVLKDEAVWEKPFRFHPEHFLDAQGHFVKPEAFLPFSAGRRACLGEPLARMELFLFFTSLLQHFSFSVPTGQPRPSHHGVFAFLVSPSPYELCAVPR
Chain of Nuclear receptor subfamily 1 group I member 2 (Homo sapiens) (O75469 whole entry, looked up): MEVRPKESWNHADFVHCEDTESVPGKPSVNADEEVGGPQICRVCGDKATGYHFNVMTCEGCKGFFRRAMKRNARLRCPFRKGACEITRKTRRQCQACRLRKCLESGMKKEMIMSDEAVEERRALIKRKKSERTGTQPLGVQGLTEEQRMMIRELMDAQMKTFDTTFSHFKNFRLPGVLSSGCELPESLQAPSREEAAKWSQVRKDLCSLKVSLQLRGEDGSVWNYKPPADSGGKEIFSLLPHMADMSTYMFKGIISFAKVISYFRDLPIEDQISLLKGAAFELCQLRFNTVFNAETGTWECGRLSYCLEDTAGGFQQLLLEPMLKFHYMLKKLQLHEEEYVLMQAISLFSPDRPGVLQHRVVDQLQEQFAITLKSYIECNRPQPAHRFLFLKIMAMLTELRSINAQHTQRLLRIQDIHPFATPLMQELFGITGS
Chain of Nuclear receptor subfamily 1 group I member 2 (Rattus norvegicus) (Q9R1A7 whole entry, looked up): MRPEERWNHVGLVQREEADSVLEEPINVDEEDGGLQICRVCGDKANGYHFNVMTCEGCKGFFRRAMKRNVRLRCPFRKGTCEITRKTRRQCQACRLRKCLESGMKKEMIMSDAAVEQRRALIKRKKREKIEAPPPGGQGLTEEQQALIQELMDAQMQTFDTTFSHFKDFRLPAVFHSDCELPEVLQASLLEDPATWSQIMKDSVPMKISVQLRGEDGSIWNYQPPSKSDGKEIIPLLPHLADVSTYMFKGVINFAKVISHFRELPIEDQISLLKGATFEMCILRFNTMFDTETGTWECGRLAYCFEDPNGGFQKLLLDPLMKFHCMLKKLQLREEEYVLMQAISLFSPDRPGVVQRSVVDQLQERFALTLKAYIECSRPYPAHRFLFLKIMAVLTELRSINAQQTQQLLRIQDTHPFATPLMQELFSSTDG

Structure (SMILES) | Potency [1] | outcome [2] | Potency [3] | Potency [4] | Potency [5] | Potency [6] | Potency [7] | outcome [8] | Potency [9] | outcome [10] | Potency [11] | Potency [12] | Potency [13] | Potency [14] | outcome [15] | Potency [16] | Potency [17] | max activation [18] | Potency [19] | Potency [20]
SC1CCCC1 | inactive | inactive | inactive | inactive | inactive | inactive | inactive | inactive | inactive | inactive | inactive | inactive | inactive | inactive | – | – | – | – | – | –
ClC(Cl)(Cl)c1ccc(C(Cl)(Cl)Cl)cc1 | inactive | inactive | inactive | inactive | inactive | inactive | inactive | inactive | inactive | inactive | inactive | inactive | inactive | – | inactive | inactive | inactive | – | – | –
CC(C)c1cccc(C(C)C)c1NC(=O)NS(=O)(=O)c1cc(C(C)(C)O)co1 | inactive | inactive | inactive | inactive | inactive | inactive | inactive | inactive | inactive | inactive | inactive | – | inactive | inactive | – | – | inactive | – | – | –
CN1CCC[C@@H]1c1cccnc1 | inactive | inactive | inactive | inactive | inactive | inactive | inactive | inactive | inactive | inactive | inactive | inactive | inactive | 38.9 µM (active) | inactive | inactive | inactive | -0.0949% | inactive | inactive
CCCCCCCCCCCCCCCC(=O)OC/C=C(C)/C=C/C=C(C)/C=C/C1=C(C)CCCC1(C)C | inactive | inactive | inactive | inactive | inactive | inactive | inactive | inactive | inactive | inactive | – | inactive | inactive | inactive | inactive | – | 24.3 µM (active) | – | – | –
CC[C@H](C)[C@@H](C(=O)O)n1sc2ccccc2c1=O | inactive | inactive | inactive | 30.6 µM (active) | inactive | inactive | inactive | inactive | inactive | inactive | inactive | – | inactive | inactive | inactive | inactive | inactive | – | – | –
CCCCCc1ccc(N)cc1 | inactive | inactive | inactive | inactive | inactive | inactive | inactive | inactive | inactive | inactive | – | inactive | inactive | 31.7 µM (active) | inactive | inactive | – | – | – | –
CC[C@@H]1C[C@H](N(Cc2cc(C(F)(F)F)cc(C(F)(F)F)c2)C(C)=O)c2cc(C(F)(F)F)ccc2N1C(=O)OC(C)C | inactive | inactive | inactive | inactive | inactive | inactive | inactive | inactive | inactive | inactive | inactive | inactive | inactive | inactive | inactive | inactive | 0.77 µM (active) | – | – | –
CCN(CC)CCc1nc(-c2ccccc2)no1 | inactive | inactive | inactive | inactive | inactive | inactive | inactive | inactive | inactive | inactive | inactive | inactive | inactive | 7.76 µM (active) | inactive | inactive | – | -0.305% | inactive | inactive
CCCCCC/C=C/C=O | inactive | inactive | inactive | inactive | inactive | inactive | inactive | inactive | inactive | inactive | inactive | inactive | inactive | inactive | inactive | – | – | – | – | –
CC[C@H](C)[C@H](N)C(=O)O | inactive | inactive | inactive | inactive | inactive | inactive | inactive | inactive | inactive | – | inactive | inactive | inactive | inactive | inactive | inactive | inactive | -0.0819% | inactive | inactive
Cc1cc(NC(=O)C(=O)O)cc(C)c1Oc1ccc(O)c2c1CCC2 | inactive | inactive | inactive | inactive | inactive | inactive | inactive | inactive | inactive | inactive | – | inactive | inactive | – | inactive | inactive | inactive | – | – | –
C[Si](C)O[Si](C)(C)O[Si](C)(C)O[Si](C)C | inactive | inactive | inactive | inactive | inactive | inactive | inactive | inactive | inactive | inactive | inactive | inactive | inactive | inactive | inactive | inactive | inactive | – | – | –
CCCCOc1cc(C(=O)OCCN(CC)CC)ccc1N | inactive | inactive | inactive | inactive | inactive | inactive | inactive | inactive | inactive | inactive | inactive | – | inactive | – | inactive | – | – | -4.73% | – | –
O=C(O)/C=C/c1cnc[nH]1 | inactive | inactive | inactive | inactive | inactive | inactive | inactive | inactive | inactive | inactive | inactive | – | inactive | – | inactive | inactive | – | – | – | –
